PMC4336329 (PLoS ONE, 2015)
The campaign covered roughly 310,000 compounds. About 14,000 (4.5%) showed an effect of 50% or more. The effect is printed as a negative number. Shown is part of a subset that was picked to be rich in strong results.

Target: human ether-à-go-go-related gene (hERG) potassium channel (human, UniProt Q12809)
Experiment: primary screen, population patch clamp on CHO cells stably expressing hERG; higher = less effect of the substance
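Note: peak tail current of the secondary pulse compared with the same well before compound.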

Chain of human ether-à-go-go-related gene (hERG) potassium channel (Q12809 whole entry, looked up): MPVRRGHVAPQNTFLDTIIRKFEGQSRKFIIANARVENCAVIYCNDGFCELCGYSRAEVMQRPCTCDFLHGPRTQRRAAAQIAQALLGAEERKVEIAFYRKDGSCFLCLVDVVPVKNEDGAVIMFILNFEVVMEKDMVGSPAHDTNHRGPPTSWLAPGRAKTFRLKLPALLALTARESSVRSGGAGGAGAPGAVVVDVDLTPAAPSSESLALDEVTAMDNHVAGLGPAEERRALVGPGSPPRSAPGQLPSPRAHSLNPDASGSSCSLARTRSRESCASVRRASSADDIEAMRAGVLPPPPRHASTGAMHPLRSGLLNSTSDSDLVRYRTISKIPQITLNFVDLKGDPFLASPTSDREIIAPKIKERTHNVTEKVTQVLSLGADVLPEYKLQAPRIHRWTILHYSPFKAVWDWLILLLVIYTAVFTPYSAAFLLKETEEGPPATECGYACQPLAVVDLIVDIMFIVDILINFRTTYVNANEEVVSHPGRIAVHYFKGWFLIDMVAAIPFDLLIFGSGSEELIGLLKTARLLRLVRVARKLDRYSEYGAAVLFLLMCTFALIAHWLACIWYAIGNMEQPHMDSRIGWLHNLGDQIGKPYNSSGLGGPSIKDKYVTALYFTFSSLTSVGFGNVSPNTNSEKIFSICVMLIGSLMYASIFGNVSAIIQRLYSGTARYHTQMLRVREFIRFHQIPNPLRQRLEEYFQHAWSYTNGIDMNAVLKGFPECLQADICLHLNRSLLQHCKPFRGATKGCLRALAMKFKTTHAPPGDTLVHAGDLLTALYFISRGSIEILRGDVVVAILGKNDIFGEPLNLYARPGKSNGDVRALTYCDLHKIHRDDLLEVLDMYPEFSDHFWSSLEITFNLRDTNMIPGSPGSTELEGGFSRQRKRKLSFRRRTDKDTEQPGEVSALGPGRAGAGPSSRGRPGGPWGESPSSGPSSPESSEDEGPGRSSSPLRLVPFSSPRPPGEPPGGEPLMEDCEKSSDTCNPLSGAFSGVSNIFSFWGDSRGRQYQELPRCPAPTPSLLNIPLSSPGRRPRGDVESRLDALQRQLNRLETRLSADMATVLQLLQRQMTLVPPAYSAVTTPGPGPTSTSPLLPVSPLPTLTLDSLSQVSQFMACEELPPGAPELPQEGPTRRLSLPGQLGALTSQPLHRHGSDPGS

Compound	hERG current change (%, negative = inhibition) at 10uM [%]
COc1ccc(/C=N/Nc2nnc(Cc3ccccc3)c(=O)[nH]2)cc1OC	-61.4
COc1ccc(-c2cc(=O)oc3cc(OC(C)C(=O)NCCCn4ccnc4)ccc23)cc1 (stereo not drawn)	-50.8
COc1ccc(C)cc1Nc1c2c(nc3ccccc13)CCC2	-56.7
Cc1nn(-c2ccccc2)c(C)c1CN(C)C(=O)c1ccc(S(=O)(=O)NCc2ccco2)cc1	-21.2
C=CCNC(=O)/C(=C\C=C\c1ccccc1)NC(=O)c1ccccc1Cl	-49.7
CCCC(=O)Nc1cccc(NC(=O)c2ccc3c(c2)OCO3)c1	-52.3
COc1ccc2c(c1)C(C)CC(C)(C)N2C(=O)CSc1ncn[nH]1 (stereo not drawn)	-10.9
COc1ccccc1C(=O)n1nc(-c2ccccc2)nc1N	0.335
COc1ccc(C2=NS(=O)(=O)N(C)C(C(=O)N(C)Cc3ccccc3)=C2)cc1OC	-6.75
O=C(Nc1nc(-c2ccccn2)cs1)c1cccc(-n2cnnn2)c1	-5.61
COc1ccc(C(C)NC(=O)CCc2ccccc2)cc1 (stereo not drawn)	10
COc1ccc(C)cc1S(=O)(=O)N1CCCC(N2CCOCC2)C1 (stereo not drawn)	13.4
COc1cc(OC)cc(C(=O)Nc2ccc(CN3CCCCC3)cc2)c1	-14.7
O=C1CC(N2CCC(n3c(=O)[nH]c4ccccc43)CC2)C(=O)N1Cc1ccccc1 (stereo not drawn)	-21.4
O=C(c1ccc(Cl)cc1)N1CCC(O)(CSc2ccc(Cl)cc2)CC1	-44.4
O=C(Cn1ncc2c(=O)oc3ccccc3c21)NCCN1CCN(c2ccccc2F)CC1	-28.4
CCC(=O)Nc1ccc(C(=O)N/N=C/c2ccccc2[N+](=O)[O-])cc1	14.1
CN(C)C(=O)c1ccccc1Sc1ccc(Cl)cc1Cl	-70.4
C=CC(=O)N1c2ccccc2Sc2ccc(NC(=O)OCC)cc21	0.408
COc1ccc(C(=O)Nc2nc(CC(=O)NCCc3ccccc3OC)cs2)cc1	-6.94
CCOc1ccc(-c2nnc(SCC(=O)N(CC)CC)n2N)cc1	5.1
O=C1CS/C(=N\C(=O)N2c3ccccc3Sc3ccccc32)N1	5.96
CCOc1cc(/C=N/NC(N)=O)cc(Br)c1OCc1ccccc1	3.4
Cc1cc(Nc2ccccc2)nc2cc(O)ccc12	-11.5
